Data: PubChem BioAssay AID529 (NMMLSC, 2006)
The whole screen tested about 24,000 compounds, of which about 50 (0.2%) were called active. Another 9% or so got no clear call; they are omitted.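 The calls were made as follows: active = inhibition above 50%; inconclusive = compound itself fluorescent, judged against control cell fluorescence; inactive = the rest.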 The list comes from a sample in which actives are over-represented; it also holds similar structures and randomly drawn compounds.

target: Integrin alpha-4 (Homo sapiens) (UniProt P13612); assay: inhibitors of LDV-FITC binding to Mn2+-activated VLA-4, primary screen, Jurkat cells (AID 529); details: LDV-FITC binding with Mn2+, flow cytometry, stronger effect = higher value, 100% = Mn2+-driven binding gain fully reversed, screened at 10 µM (by protocol);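 also: 0% = Mn2+ stimulated cells lacking compound and 100% = ligand binding without Mn2+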
Sequence (P13612 whole entry, looked up): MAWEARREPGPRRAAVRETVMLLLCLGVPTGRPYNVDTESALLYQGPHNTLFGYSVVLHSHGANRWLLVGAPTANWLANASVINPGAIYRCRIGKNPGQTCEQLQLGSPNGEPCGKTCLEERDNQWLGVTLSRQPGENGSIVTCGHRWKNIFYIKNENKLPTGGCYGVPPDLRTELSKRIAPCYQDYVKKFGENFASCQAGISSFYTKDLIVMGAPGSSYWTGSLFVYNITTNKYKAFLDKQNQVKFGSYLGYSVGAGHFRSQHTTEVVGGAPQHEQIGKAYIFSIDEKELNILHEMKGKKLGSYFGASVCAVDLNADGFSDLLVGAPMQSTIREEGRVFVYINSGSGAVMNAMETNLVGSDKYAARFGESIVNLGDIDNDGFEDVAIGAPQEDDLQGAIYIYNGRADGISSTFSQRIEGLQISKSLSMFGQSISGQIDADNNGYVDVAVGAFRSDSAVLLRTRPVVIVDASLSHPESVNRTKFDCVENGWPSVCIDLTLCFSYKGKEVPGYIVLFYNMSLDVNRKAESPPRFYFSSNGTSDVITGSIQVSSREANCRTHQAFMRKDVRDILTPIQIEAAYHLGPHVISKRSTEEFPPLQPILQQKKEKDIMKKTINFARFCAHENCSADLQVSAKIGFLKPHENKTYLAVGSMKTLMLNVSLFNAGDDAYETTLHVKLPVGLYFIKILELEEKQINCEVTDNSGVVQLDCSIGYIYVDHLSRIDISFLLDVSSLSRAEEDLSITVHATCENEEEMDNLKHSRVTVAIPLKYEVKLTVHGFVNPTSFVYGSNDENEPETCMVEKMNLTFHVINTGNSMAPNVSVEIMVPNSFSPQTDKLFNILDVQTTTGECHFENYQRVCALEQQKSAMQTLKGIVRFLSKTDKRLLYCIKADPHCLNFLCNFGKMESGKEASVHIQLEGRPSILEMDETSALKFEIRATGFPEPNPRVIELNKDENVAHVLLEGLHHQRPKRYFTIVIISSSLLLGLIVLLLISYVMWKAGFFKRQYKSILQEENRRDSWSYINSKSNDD

inhibition, inactive:
CCOc1ccccc1NC(=O)C1CCC(CNc2c(N3CCOCC3)c(=O)c2=O)CC1 (stereo not drawn) 2%
Cc1nc(C)c2c(c1C(F)(F)F)-c1ccccc1C2(F)F -6.5%
CCn1cc(C(=O)N2CC=C(c3ccccc3)CC2)c(=O)c2ccc(C)nc21 4%
CCOC(=O)CSc1nnc(CNC(=O)c2ccco2)n1-c1ccc(F)cc1 14%
CCCC(NC(=O)c1ccccc1)c1nc2ccccc2n1Cc1ccc(C(=O)OC)o1 (stereo not drawn) 1%
COC(=O)Cn1c(=NC(=O)CSCC(=O)Nc2cc(C)on2)sc2ccccc21 -10.5%
COc1ccccc1C(=O)NCCn1cc(SCC(=O)NCc2ccco2)c2ccccc21 -4%
O=C(O)c1cccc2c1C(=O)N(C1CCCCC1)C2 -16%
CCOC(=O)c1sc(=S)n(-c2cccc(OC)c2)c1N -4%
O=C(Nc1ccn(Cc2ccc(F)cc2)n1)c1ccncc1 4%
O=C(CSC1=Nc2ccccc2C2=NC(c3ccccc3)C(=O)N12)NCC1CCCO1 (stereo not drawn) 3%
Brc1cnc(N2CCCC2)nc1N1CCCCC1 -21%
CCN(CCCNC(=O)C1CCN(S(=O)(=O)c2cnc[nH]2)CC1)c1ccccc1 0%
COc1ccc(S(=O)(=O)NC2(C(F)(F)F)N=C3SCCN3C2=O)cc1 (stereo not drawn) -5%
OCCNCCCCOc1ccccc1F -13.5%
CCOc1ccc(Cn2nnc(C(=O)NCc3ccccc3)c2N)cc1 -1%
CCCOC(=O)c1[nH]c2c(c1C)C(=O)CC(c1cc(OC)c(OC)c(OC)c1)C2 (stereo not drawn) -2%
CCOC(=O)C1CCN(C(=O)C2CCN(S(=O)(=O)c3c(C)noc3C)CC2)CC1 10%
C=CCSc1nnc(Cn2c(=O)sc3ccccc32)n1C 5%
CCn1ncc(C2=NOC(C(=O)N3CCN(c4ccccc4)CC3)C2)c1C (stereo not drawn) 7%
CCOC(=O)N1CCC(C(N)=O)CC1 -7%
CCOC(=O)N1CCN(C(=O)c2ccc3nc4cc(Cl)ccc4c(=O)n3c2)CC1 6.7%
CC1CCCCC1NC(=O)CCS(=O)(=O)c1cccc2nonc12 (stereo not drawn) 12%
COc1ccc(C2OC(=O)CC2C(=O)NC(C)C)cc1 (stereo not drawn) 6%
CCOC(=O)N1CCC(NC(=O)CN2C(=O)COc3ccc(C(C)(C)C)cc32)CC1 7%
CCCCNC(=O)c1c[nH]c2ccc(S(=O)(=O)Nc3ccc(OCC)cc3)cc2c1=O -22.5%
COc1ccc(N2C(=O)c3cccc4cccc(c34)C2=O)nn1 -1.5%
CCCCc1nccn1CCn1ccnc1CCCC -5%
Cc1ccc(C)c(N(CC(=O)NCc2ccco2)C(=O)CCC(=O)Nc2ccccn2)c1 -3%
CCOc1cc2[nH]c(=S)n(CCCN3CCCC3=O)c(=O)c2cc1OCC -5%
O=C(NCc1ccc2c(c1)OCO2)C1CCCN(S(=O)(=O)c2cccs2)C1 (stereo not drawn) 3%
CN(C)S(=O)(=O)c1cccc(C(=O)Nc2cccnc2)c1 -37.5%
O=C(C(Cc1ccccc1)n1cccc1)N1CCN(C2CCCCC2)CC1 (stereo not drawn) 15%
O=C(NCc1ccccn1)c1cnc2sccn2c1=O -2%
COc1cc2c(cc1OC)C(c1ccc(C)o1)CC(=O)N2 (stereo not drawn) 3%
CCOC(=O)C1(C(F)(F)F)N=C(N(C)C)OC(N(C)C)=N1 20%
COc1cccc(C(CC(=O)NCCN2CCOCC2)NS(=O)(=O)c2ccc(C)cc2)c1OC (stereo not drawn) -2%
O=C(c1ccccc1)c1cccn1CC(=O)N1CCN(c2ccc(F)cc2)CC1 49%
Cc1cccn2c(=O)c3cc(C(=O)N4COCC4(C)C)n(C)c3nc12 -28%
CC1=NCCN1S(=O)(=O)c1ccc(Br)c(C)c1 -21.5%
CC(NC(=O)COc1ccccc1)C(=O)NC1=NCCS1 (stereo not drawn) -18.5%
O=C(CN1CCN(C(=O)c2cccc(F)c2)CC1)Nc1ccccc1F 7%
O=C(CN1CCN(CC(=O)Nc2ccc3c(c2)OCO3)CC1)Nc1ccc(F)cc1 14%
OCc1nc(CO)n(Cc2ccccc2)n1 -2.3%
CCOc1ccc(CCNC(=O)C2CCN(c3ccc(N4CCOCC4)nn3)CC2)cc1OCC -6%
CCOC(=O)N1CCN(C(=O)c2cn(C)c3ccc(S(=O)(=O)N4CCCC4)cc3c2=O)CC1 -13%
CCCOc1ccc(C2c3c(oc4cc(C)c(C)cc4c3=O)C(=O)N2CCCN2CCOCC2)cc1 (stereo not drawn) 1%
Clc1ccc(Cn2ncc3c(NCc4cccnc4)ncnc32)cc1 -0.5%
CCOc1ccc(NC(=O)N(CCC(C)C)C(C)c2ccco2)cc1 (stereo not drawn) -12%
OCc1n[nH]c(CO)n1 2%
N#Cc1ccc(COC(=O)Cn2nnc(-c3ccccc3)n2)cc1 -9.5%
Cc1cc(N2C(=O)c3ccc(C(=O)NCc4ccccc4)cc3C2=O)no1 3%
CCOc1ccc(C2C(C(=O)O)c3ccccc3C(=O)N2CCN2CCOCC2)cc1 (stereo not drawn) -12.1%
Cc1ccc(C(=O)N(CN2CCCC2=O)c2ccc(F)cc2)cc1 -10%
O=C(Cn1c(=O)n(Cc2ccco2)c(=O)c2ccccc21)NCC1CCCO1 (stereo not drawn) -8.5%
CCOc1cc(S(=O)(=O)NCc2ccc3c(c2)OCO3)ccc1F -18.5%
COCCCNC(=O)c1ccc2c(c1)ncn2-c1ccccc1OC -35%
O=C(CN1C(=O)CCS(=O)(=O)c2ccccc21)NCc1ccc(F)cc1 -3%
COc1cccc(OCC(=O)Nc2ccccc2C(N)=O)c1 -12%
O=C(CC(Cc1ccccc1)C(=O)O)NCCc1ccc2c(c1)OCO2 (stereo not drawn) -16%
Cc1nc2nc(SCC(=O)NCc3ccco3)nn2c(C)c1Cc1ccccc1 -12.3%
CCn1cc(C(=O)NCC2CCCO2)c(=O)c2cc(S(=O)(=O)N3CCCCC3)ccc21 (stereo not drawn) 20%
COc1cc(C2C(C(=O)Nc3ccc(F)cc3)=C(C)Nc3nc(CCCO)nn32)cc(OC)c1OC (stereo not drawn) -7%
